TbREL1 primary: TbREL1 RNA ligase inhibitors, primary screen, biochemical, FRET fluorescence. TbREL1 RNA ligation. 89,000 compounds, 0.49% hits. inhibition, % at 9.66 µM;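 active = inhibition above the mean inhibition across all screened compounds plus 3 SD, cut at about 11% in these data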
Target sequence (P86926 whole entry, looked up): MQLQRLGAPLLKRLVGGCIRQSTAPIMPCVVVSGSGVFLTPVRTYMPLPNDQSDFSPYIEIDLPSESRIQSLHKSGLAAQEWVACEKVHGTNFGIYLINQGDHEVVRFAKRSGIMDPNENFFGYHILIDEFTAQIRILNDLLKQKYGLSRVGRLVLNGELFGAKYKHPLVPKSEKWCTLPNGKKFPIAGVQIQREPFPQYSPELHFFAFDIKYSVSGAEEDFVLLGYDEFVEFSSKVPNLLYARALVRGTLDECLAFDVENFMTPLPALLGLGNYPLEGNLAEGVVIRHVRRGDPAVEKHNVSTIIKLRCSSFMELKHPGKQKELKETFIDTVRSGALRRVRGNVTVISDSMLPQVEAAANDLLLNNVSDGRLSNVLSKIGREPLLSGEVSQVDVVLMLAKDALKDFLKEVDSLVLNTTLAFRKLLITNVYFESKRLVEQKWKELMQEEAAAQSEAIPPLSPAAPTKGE
TbREL1 confirm: TbREL1 RNA ligase inhibitors, confirmation, biochemical, FRET fluorescence, triplicate; inhibition, % at 9.66 µM; TbREL1 RNA ligation; AID 1117282, 2014; 390 compounds, 37% hits; shares compounds with TbREL1 primary;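 active = mean inhibition across replicates above a set limit taken from the earlier primary screen, cut at about 11% in these data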
Numbers stand for hits; 0 = inactive. This is one part of a sample in which hits are shown more often than they occur.

SMILES | TbREL1 primary | others
CCCCC(=O)OCC(=O)Nc1ccc(OC(F)F)cc1 | 0
CC1(C)Cc2c(c(-c3ccccc3)[nH]c(=O)c2C#N)CS1 | 0
NS(=O)(=O)c1ccc(NC(=O)/C=C/c2ccco2)cc1 | 0
O=C(NNc1cc(N2CCCC2)nc(N2CCCC2)n1)c1ccc([N+](=O)[O-])cc1 | 0
CCOC(=O)N1CCN(C(=O)C[C@H]2C(=O)N(Cc3ccc(OC)cc3)C3=CCCCC[C@@]32C(=O)OC)CC1 | 0
COC(=O)C1=C(C)N(Cc2ccccc2)C(=S)NC1c1cccc(Br)c1 (stereo not drawn) | 0
CCOc1cc(/C=N/Nc2nc(N3CCCC3)nc(N3CCCC3)n2)ccc1O | 0
COC(=O)C1=C(C)N(Cc2ccc(F)cc2)C(=S)NC1c1ccc(F)cc1 (stereo not drawn) | 0
CC(C)C[C@H](NC1(C(=O)NC2CCCCC2)CCN(C)CC1)C(=O)NCC(c1ccccc1)c1ccccc1 | 17 | TbREL1 confirm=18
COc1ccc(-c2nc(CN3CCN(c4cc(C)nc(C)c4)CC3)c(C)o2)c2ccccc12 | 15 | TbREL1 confirm=0
Cc1ccc(NC(=O)c2cccc(NC(=O)/C=C/c3ccco3)c2)cc1C | 0
COc1cc(C=Nn2c(-c3cc(C)[nH]n3)n[nH]c2=S)cc(Br)c1O | 0
O=C(NCCc1c[nH]c2ccccc12)OCc1cn(Cc2cccc(Cl)c2)nn1 | 0
OCc1ccnc2c(O)cccc12 | 0
CC1(C)Cc2c(c(-c3ccco3)[nH]c(=O)c2C#N)CS1 | 15 | TbREL1 confirm=0
O=Nc1ccc(O)c2ncccc12 | 0
CC(C)C(N)c1csc(NC(=O)Nc2ccccc2C(C)(C)C)n1 (stereo not drawn) | 13 | TbREL1 confirm=0
Cc1onc(-c2ccccc2)c1C(=O)Nc1ccc(S(=O)(=O)N2CCCCC2)cc1 | 0
Oc1ccc(CCc2c(F)cccc2F)c2cccnc12 | 0
CCCC1CCC2(CC1)CCC2OC(=S)NCc1ccc(Cl)cc1 (stereo not drawn) | 0
COC(=O)C1=C(C)N(Cc2ccc(F)cc2)C(=S)NC1c1cccc(F)c1 (stereo not drawn) | 0
Clc1ccc(-c2nnc3n2N=C(c2ccc(-c4ccccc4)cc2)CS3)c(Cl)c1 | 0
CCC(C(=O)NCc1ccco1)N(C(=O)CNS(=O)(=O)c1ccc(F)cc1)c1ccccc1F (stereo not drawn) | 36 | TbREL1 confirm=0
CCCC(C(=O)NCc1ccco1)N(CC1CCCO1)C(=O)CNS(=O)(=O)c1ccc(F)cc1 (stereo not drawn) | 0
O=C1c2cccn2CC2Cc3ccccc3N12 (stereo not drawn) | 0
SMILES | TbREL1 primary | others
Cc1ccccc1CN1CCCCC(NC(=O)c2ccccc2)C1=O (stereo not drawn) | 0
Cc1ccc(-c2nnc3n2N=C(c2ccc(-c4ccccc4)cc2)CS3)cc1 | 26.7 | TbREL1 confirm=0
COc1cc(NC(=O)c2csc(N)n2)cc(C(=O)Nc2cccc(C(F)(F)F)c2)c1 | 0
COC(=O)C1=C(C)N(Cc2cccc(C(F)(F)F)c2)C(=NCc2ccc(OC)cc2)NC1c1ccccc1C(F)(F)F (stereo not drawn) | 12.0 | TbREL1 confirm=23.4
CC(C)N(C(=O)CSc1ncnc2sc(-c3ccccc3)cc12)C(C)C | 0
CCN1C(=O)N[C@@H](c2cccc(C(F)(F)F)c2)C(C(=O)OC)=C1C | 0
Cc1ccc(C(C)C)c(OCCNCCc2ccccc2)c1 | 13 | TbREL1 confirm=15
CN1CCC(N[C@@H](Cc2c[nH]c3ccccc23)C(=O)NCC(c2ccccc2)c2ccccc2)(C(=O)NC2CCCCC2)CC1 | 0
O=C(COC(=O)C1CCC1)Nc1ccc(OC(F)F)cc1 | 0
CCOC(=O)c1cccc(NC(=O)CN(C)S(=O)(=O)c2ccc(F)cc2)c1 | 0
O=C(NCC1COCCO1)C1CCN(S(=O)(=O)c2cccc3ccccc23)CC1 (stereo not drawn) | 0
COc1ccc(CCNC(=O)C2CCCN(Cc3nc(-c4ccccc4C)oc3C)C2)cc1OC (stereo not drawn) | 0
c1ccc(-c2ccc(C3=Nn4c(nnc4-c4ccccc4)SC3)cc2)cc1 | 0
C=CCN=C1NC(c2cccc(F)c2)C(C(=O)OC)=C(C)N1Cc1cccc(C(F)(F)F)c1 (stereo not drawn) | 11.3 | TbREL1 confirm=11.6
COc1cc(NC(=O)c2cc(C)on2)cc(C(=O)Nc2cccc(C(F)(F)F)c2)c1 | 0
COc1ccc(CCNS(=O)(=O)c2c(C)n[nH]c2C)cc1 | 0
CC(C)CCNC(=O)C1CCCN(C(=O)c2ccc3c(c2)NC(=O)CS3)C1 (stereo not drawn) | 0
Cc1nc2ccccc2n1CC(=O)c1ccc(O)c(O)c1 | 16 | TbREL1 confirm=16
NC(Cc1ccc(C(F)(F)F)cc1)c1csc(NC(=O)Nc2ccccc2Cl)n1 (stereo not drawn) | 0
O=C(N1CCC(n2nc(-c3ccccc3)oc2=O)CC1)C1(c2ccccc2)CCCC1 | 0
COC(=O)C1=C(C)N(Cc2cccc(C(F)(F)F)c2)C(=NCc2ccccc2C(F)(F)F)NC1c1ccccc1C(F)(F)F (stereo not drawn) | 15.7 | TbREL1 confirm=24.1
COc1cc(-c2nnc(SCC(=O)N3C(C)CCCC3C)o2)cc(OC)c1OC (stereo not drawn) | 0
O=C(N[C@H](Cc1ccccc1)C(=O)NCc1cccc2ccccc12)[C@H]1O[C@@H](n2ccc(=O)[nH]c2=O)[C@H](O)[C@@H]1O | 0
CN(C)CCNc1ncnc2ccccc12 | 0
C[C@H](NC(N)=O)C(=O)OCC(=O)Nc1ccc(OC(F)F)cc1 | 12 | TbREL1 confirm=0
SMILES | TbREL1 primary | others
CC(=O)c1cccc(NC(=O)C2(C)Cc3c(-c4cccc(C(N)=O)c4)ccnc3O2)c1 (stereo not drawn) | 0
CN(C)CCCNc1ncnc2sc(-c3ccccc3)cc12 | 14 | TbREL1 confirm=0
CCC[C@H]1[C@@H](N(C)CC2CCCCC2)CC[C@@]23CCCN2C(=O)CCC[C@@H]13 | 0
Cn1c(=O)c(=O)n(C)c2cc(S(=O)(=O)N3CCN(Cc4ccc(F)cc4)CC3)ccc21 | 0
COC(=O)C1=C(C)N(Cc2ccccc2)C(=NCc2cc(OC)c(OC)c(OC)c2)N[C@H]1CCc1ccccc1 | 0
Cc1ccc(F)cc1C(=O)N1CCCC(c2nc(-c3cccs3)no2)C1 (stereo not drawn) | 0
O=C(c1cc2cc([N+](=O)[O-])ccc2s1)N1CCCCC1 | 11.9 | TbREL1 confirm=0
CCN(C(=O)C1CCN(c2ncccn2)CC1)c1ccccc1 | 0
CC(C)C[C@H](NC1(C(=O)NC2CCCCC2)CCCCC1)C(=O)NCC(c1ccccc1)c1ccccc1 | 0
CC1(C(=O)NCc2ccc(F)c(F)c2)Cc2c(-c3cccc(C(N)=O)c3)ccnc2O1 (stereo not drawn) | 0
COC(=O)[C@]12C[C@H](CC(=O)NCCCN3CCCC3=O)C(=O)N(Cc3ccco3)C1=C[C@H](COCc1ccccc1)O[C@@H]2C | 0
O=C(CN(Cc1ccc(F)cc1)C(=O)CNS(=O)(=O)c1ccc(F)cc1)NCc1ccco1 | 0
COC(=O)C1=C(C)N(C)C(=NCc2ccc(C(F)(F)F)cc2)NC1c1ccc(F)cc1 (stereo not drawn) | 0
Cc1ccc(-c2cc(-c3nnc(SCC(=O)N4c5ccccc5Sc5ccccc54)n3N)[nH]n2)cc1 | 0
Nn1c(SCC(=O)Nc2ccc(OCc3ccccc3)cc2)nnc1-c1cc(-c2ccc(F)cc2)n[nH]1 | 0
